PubChem BioAssay (NCATS)
Results filed as inconclusive are left out. Values without a mark were called inactive. The source made the active and inactive calls. Calls come from the whole dose curve.

Molecular target: Cytochrome P450 1A2 (Homo sapiens) (UniProt P05177)
Assay: p450-cyp1a2 (AID 410);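 for activity change, negative = inhibition: -100% = full effect of reference inhibitor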
Conditions: recombinant CYP1A2, luciferin-ME demethylation, luminescence; series mostly up to 11.4 µM; activity change, negative = inhibition: at the top concentration
Method: The P450 gene superfamily is involved in metabolism and the clearance of xenobiotics. This assay used human CYP1A2 to measure the demethylation of luciferin 6' methyl ether (Luciferin-ME; Promega-Glo) to luciferin. The luciferin is then measured by luminescence after the addition of a luciferase detection regeant. Luciferin-ME concentration in the assay was equal to its Km for CYP1A2.
NCGC Assay Protocol Summary:
Two uL of enzyme and substrate mix (final concentrations: 20nM CYP1A2, 100uM Luciferin-ME, 100mM KPO4) were dispensed into a white, solid bottom 1536-well microtiter plate. 23nL of compound was transferred by a pin tool. The plate was incubated at room temperature for 10 min. Two uL of an NADPH regeneration solution (Promega supplied reagent) was dispensed and the reaction was allowed to continue for 60 min at room temperature. Then the reaction was stopped by reconstituted detection reagent. After another 20 min of incubation the plate was read on the ViewLux (Perkin Elmer) at 60 sec exposure and 2x2 binning. This protocol was carried out with Promega-Glo reagents and further information can be found at http://www.promega.com/tbs/tb325/tb325.pdf. Data were normalized to the to AC100 inhibition (57 uM furafylline).
Potency is the fitted concentration of half-maximal effect.

Chain of Cytochrome P450 1A2 (Homo sapiens) (P05177 whole entry, looked up): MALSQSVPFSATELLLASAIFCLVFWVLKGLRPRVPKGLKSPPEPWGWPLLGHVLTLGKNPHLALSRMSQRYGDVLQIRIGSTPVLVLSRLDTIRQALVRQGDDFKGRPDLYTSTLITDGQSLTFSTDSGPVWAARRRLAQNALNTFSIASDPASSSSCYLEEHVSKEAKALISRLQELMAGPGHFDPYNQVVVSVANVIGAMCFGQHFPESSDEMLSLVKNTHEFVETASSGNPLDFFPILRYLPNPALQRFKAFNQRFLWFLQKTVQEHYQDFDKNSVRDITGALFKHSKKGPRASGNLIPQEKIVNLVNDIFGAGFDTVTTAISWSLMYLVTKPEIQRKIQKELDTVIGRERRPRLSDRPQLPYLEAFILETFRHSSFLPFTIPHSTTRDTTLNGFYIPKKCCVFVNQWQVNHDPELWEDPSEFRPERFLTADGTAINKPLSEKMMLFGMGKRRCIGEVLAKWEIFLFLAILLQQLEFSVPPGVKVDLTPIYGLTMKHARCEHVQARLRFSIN

Row | SMILES | activity change, negative = inhibition | Potency
1 | N#C/C(=C\Nc1ccccn1)C(=O)c1ccco1 | -22.9% | –
2 | Cc1ccc(S(=O)(=O)N[C@H](CO)C(=O)O)cc1 | -12% | –
3 | O=C(O)/C(=C\c1ccccc1)Cc1ccccc1 | -18.4% | –
4 | CN(C)CCNc1ccccn1 | -5.9% | –
5 | O=C(O)CCc1nc(-c2ccccc2-n2cccc2)no1 | -17.3% [at 2.29 µM] | –
6 | Cc1cc(CN2CCCCC2)c(O)c(CN2CCCCC2)c1 | -18.8% [at 2.29 µM] | –
7 | ClC(=Nc1cccc2ccccc12)N(c1ccccc1)c1ccccc1 | – | 1 µM (active)
8 | O=C(O)/C=C\C(=O)Nc1ccc2c(c1)C(=O)c1cc(F)ccc1-2 | – | 0.794 µM (active)
9 | COC(=O)[C@@H]1[C@@H]2C[C@H]3c4[nH]c5ccccc5c4CCN3C[C@@H]2CC[C@@H]1OS(=O)(=O)O | -10.3% [at 2.29 µM] | –
10 | C/C(=N/NS(=O)(=O)c1ccc(C)cc1)P(=O)(O)O | -10% | –
11 | O=P(O)(O)O[C@@H]1O[C@H](CO)[C@@H](O)[C@H](O)[C@@H]1O | -16.5% | –
12 | CN(C)CN1C(=O)S/C(=C2/C(=O)N(CN(C)C)c3ccccc32)C1=O | – | 0.794 µM (active)
13 | COc1ccc(/C=N\NC(=O)O)cc1 | – | 0.501 µM (active)
14 | [N-]=[N+]=NC[C@@H]1O[C@@H](n2cnc3c(N)ncnc32)[C@@H]2O[C@@H]21 | -13.8% | –
15 | NC[C@H](O)C1CCCCCCC1 | -18.7% [at 57 µM] | –
16 | c1ccc(NCCSc2nc3ccccc3s2)cc1 | – | 0.501 µM (active)
17 | Cc1ccc(S(=O)(=O)N=Nc2c(O)[nH]c3cc(O)c(C(=O)O)cc23)cc1 | -15.8% [at 2.29 µM] | –
18 | CCOC(=O)[C@]1(CC(=O)O)CCCC1=O | -12.7% | –
19 | N[C@@H](Cc1cccnn1)C(=O)O | – | 3.16 µM (active)
20 | NCCSCc1ccccc1Cl | – | 3.16 µM (active)

Row | SMILES | activity change, negative = inhibition | Potency
21 | COc1ccc(-c2csc3c2[N+]2=CCC=C2C3=O)cc1 | – | 0.501 µM (active)
22 | Cc1ccc(C(=N)c2ccccc2Cc2cccc3ccccc23)c2ccccc12 | – | 1 µM (active)
23 | C[C@]12CC[C@H]3c4ccc(O)cc4CC[C@@H]3[C@H]1CC[C@@H]2OP(=O)(O)O | -11.2% [at 2.29 µM] | –
24 | O=C(O)CCNc1ccccc1C(=O)O | -11.9% | –
25 | C[C@@](O)(CNS(=O)(=O)c1ccccc1)c1ccccc1 | -17.4% | –
26 | CN(Cc1cccc2ccccc12)Cc1cccc2ccccc12 | – | 3.16 µM (active)
27 | O=C(O)CSCCc1ccccc1 | -15.5% | –
28 | O=C(O)c1ccc(Oc2nc3ccccc3s2)cc1 | – | 3.16 µM (active)
29 | CC[C@@H]1CC(=O)N(SC[C@H](N)C(=O)O)C1=O | -14.7% | –
30 | COCCn1c(=O)c(-c2ccc(OC)cc2)nc2cnc(OC)nc21 | – | 3.16 µM (active)
31 | COc1ccc(C=Nc2c(O)ccc3ccccc23)cc1OC | – | 0.251 µM (active)
32 | Nc1nc(SCc2ccccc2Cl)cc(C(=O)O)n1 | 6.2% [at 2.29 µM] | –
33 | O=C(C[C@@H]1C=Cc2ccccc2N1C(=O)c1ccccc1)c1ccccc1 | -23.2% [at 2.29 µM] | –
34 | COc1cc(O)c2c(O)c3c(c4c2c1[C@@]1(C4)C(C)=CCCC1(C)C)[C@H](O)[C@@]1(O)CC(=O)C(C(N)=O)=C(O)[C@]1(O)C3=O | – | 3.16 µM (active)
35 | O=C(O)[C@@H]1[C@@H](C(=O)NCc2cccnc2)[C@@H]2C=C[C@@H]1O2 | -0.4% [at 2.29 µM] | –
36 | C[C@@]12CC(=O)[C@@H]3[C@@H](CCC4=CC(=O)CC[C@]43C)[C@@H]1CC=C2CC(=O)O | -17% | –
37 | N[C@@H]1[C@@H]2[C@@H]3C[C@H]4N(CC[C@@]14C(=O)C(=O)O)CC3=CCO[C@@H]2CC(=O)O | -16.2% | –
38 | N[C@@H](Cc1cccc([N+](=O)[O-])c1)C(=O)O | -10.6% | –
39 | NC(N)=Nc1nc2ccc([N+](=O)[O-])cc2[nH]1 | – | 3.16 µM (active)
40 | CCO[P@]1(=O)OC[C@@H]2O[C@H](n3cnc4c(N)ncnc43)[C@H](O)[C@@H]2O1 | -15.6% [at 2.29 µM] | –
